A selection: hits, their analogues and other compounds. The true share with any hit is near 10%.
JMJD2A Tudor inh: JMJD2A Tudor domain (human) inhibition. O75164. AlphaScreen JMJD2A-Tudor / H3K4me3 peptide binding. Potency, µM (titrated, usually from 114 µM), without a hit: at the top dose activity change, negative = inhibition, actives largely listed as inhibitors. actives 4.4% (n = 390,000). AID 504339; further: potency means the concentration at half of the fitted maximal effect; on the % scale 0 is the no-effect control and ±100 the full control effect; nearly all actives have a fitted effect of over 50% in size
BAZ2B inh: inhibitors of human BAZ2B bromodomain; AlphaScreen BAZ2B-H3K14Ac peptide displacement; Potency, µM (highest dose often 114 µM), without a hit: top-dose activity change, negative = inhibition, hits mostly inhibitors; AID 504333; actives 4.4% (n = 360,000); further: potency means the concentration at half of the fitted maximal effect; on the % scale 0 is the no-effect control and ±100 the full control effect; nearly all actives have a fitted effect of over 60% in size
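In this displacement format the biotinylated H3(5-23) peptide acetylated at Lys14 serves as ligand at 50 nM, with BAZ2B at 50 nM in PBS pH 7.4 containing 0.01% Tween-20. Donor and acceptor beads are 10 ug/mL final.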
CtBP-E1A inh: blocks the CtBP interaction with E1A. AlphaScreen GST-E1A/His-CtBP binding, 1536-well; hits give low values. activity change, % (test concentration not listed). actives 0.49% (n = 340,000). AID 651724; in the data active means activity change below about -65%; inconclusive means mostly about -30% to -63%; further: on the % scale 0 is the no-effect control and ±100 the full control effect
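GST-E1A and His-tagged CtBP (125 nM each as 5X stock) were preincubated with pin-transferred compound for 2 h at 37 °C in the dark, then glutathione donor and nickel acceptor beads were added for 1 h before AlphaScreen reading.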
G9a inh: G9a (human) methyltransferase inhibition; actives 8.8% (n = 350,000); Q96KQ7; G9a H3K9 monomethylation, AlphaScreen, 2 h; Potency, µM (series often up to 102 µM), for inactives: at the top dose activity, negative = inhibition, usual class: inhibitors; AID 504332; further: potency means the concentration at half of the fitted maximal effect; on the % scale 0 is the no-effect control and ±100 the full control effect; nearly all actives have a fitted effect of over 75% in size
Target sequence (Q96KQ7 913-1193 limits assumed): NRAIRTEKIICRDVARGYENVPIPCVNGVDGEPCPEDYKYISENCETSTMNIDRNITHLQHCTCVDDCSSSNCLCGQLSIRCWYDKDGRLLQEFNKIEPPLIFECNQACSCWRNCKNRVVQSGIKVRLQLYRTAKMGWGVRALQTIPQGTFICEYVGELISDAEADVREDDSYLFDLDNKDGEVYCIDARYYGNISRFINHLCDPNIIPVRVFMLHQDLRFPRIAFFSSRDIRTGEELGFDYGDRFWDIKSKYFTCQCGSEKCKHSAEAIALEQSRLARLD
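Readings reflect AlphaScreen signal from monomethyl-H3K9 antibody detection. HMT at 20 nM; substrate b-H3K9 500 nM; cofactor SAM 20 uM; 2 h RT reaction; compounds tested as titrations in qHTS with 15 min preincubation.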
HP1b binding inh: HP1-beta chromodomain-methylated histone interaction inhibition | AlphaScreen HP1-beta / biotin-H3K9me3 peptide binding | AID 540317 | actives 0.56% (n = 390,000) | Potency, µM (top dose mostly 114 µM), without a hit: top-dose activity change, negative = inhibition, actives largely listed as inhibitors | P83916; further: potency means the concentration at half of the fitted maximal effect; nearly all actives have a fitted effect of over 70% in size
Target sequence (P83916 whole entry, looked up): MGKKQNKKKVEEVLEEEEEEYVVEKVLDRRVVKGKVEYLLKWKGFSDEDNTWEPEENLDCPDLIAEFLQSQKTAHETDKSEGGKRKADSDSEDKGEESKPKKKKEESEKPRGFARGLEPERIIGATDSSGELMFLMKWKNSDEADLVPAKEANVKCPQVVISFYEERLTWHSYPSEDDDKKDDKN
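AlphaScreen: HP1-beta (50 nM) preformed 30 min with biotin-H3(1-18)K9me3 peptide (50 nM) in PBS pH 7.4, 0.01% Tween-20. Compound added for 30 min at RT, then streptavidin donor/nickel chelate acceptor beads (10 ug/mL) for 30 min.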
Six1-Eya2 blk: inhibitors of human Six1/Eya2 interaction | Q15475+O00167 | AlphaScreen GST-Six1/His-Eya2 binding, biochemical; hits give low values | activity change, % (no concentration beside the values) | actives 0.56% (n = 360,000); in the data active means activity change below about -65%; inconclusive means mostly about -30% to -63%; further: on the % scale 0 is the no-effect control and ±100 the full control effect
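AlphaScreen luminescence read after one hour at 37 °C in darkness. Pin-transferred compounds met GST-Six1 and His-Eya2 protein (5X stock 250 nM/500 nM) plus glutathione donor and Ni-chelate acceptor beads (5X, 50 ug/mL).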
The depositor's hits bear a star; ? = inconclusive; / = not tested or not shown; [ ] = dose if it differs, or a comment. Unless noted, the call rests on the fitted dose curve; in most records, active means well fitted inhibition curve with a large enough effect; inconclusive means small, poorly fitted or top-dose-only effect; inactive means no such curve, though single readings can be large or run the other way.

SMILES | JMJD2A Tudor inh | BAZ2B inh | CtBP-E1A inh | G9a inh | HP1b binding inh | Six1-Eya2 blk
Cc1nc2c(ccc3nc(NC(=O)c4ccc5c(c4)OCCO5)sc32)s1 | ? | -37% | 12 | 28µM* | 30% | 4
Oc1c(N=NC(=S)Nc2ccccc2F)c2ccccc2n1Cc1ccccc1Cl | 4µM* | ? | ? | 18µM* | ? | ?
CCCCN=c1sc(C(=O)OC)cc(=O)n1CCCC | -4% | -2% | 8 | 9% | 29% | 3
CCOC(=O)c1cc(-c2ccccc2)n(CC(=O)Nc2ccc(OC)cc2OC)c1C | 22µM* | -6% | / | -17%[59 µM] | 46% | /
C(=N\NCc1ccccc1)/c1ccc2nccnc2c1 | -17% | -20% | / | 50µM* | 40% | -1
CC(C)c1cnc2c(c1SCc1cccc(F)c1)c(=O)n(C)c(=O)n2C | 11% | 9% | / | -41%[59 µM] | 31%[57 µM] | /
CCC(=O)Oc1ccc(NC(=O)CSCc2ccccc2)cc1 | -9% | -2% | / | -13% | 54% | 2
Fc1ccc(N/N=C/c2ccc(N3CCOCC3)cc2)c(F)c1 | ? | ? | 3 | 10µM* | ? | -6
N#CC(C#N)=Cc1ccc(OCC(=O)N2CCOCC2)cc1 | -27% | -19% | 9 | -14%[59 µM] | 17% | 3
CCc1cc(-c2n[nH]c(=S)n2Cc2ccccc2)cs1 | 56µM* | -24% | -11 | ? | -5% | -5
Cc1ccc(CN(C(=O)COc2c(C)cccc2C)C2CCS(=O)(=O)C2)o1 (centres undefined) | -31% | -30% | / | -15%[59 µM] | 35% | /
Cc1ccc(OCc2nc(-c3ccc(C(=O)N4CCN(c5ccccc5F)CC4)cc3)oc2C)cc1 | -24% | ? | / | ? | -10% | /
CC(C)(O)c1cc(=O)sc2nc3ccccc3n12 | -4% | -4% | 0 | -7%[59 µM] | 35% | -3
CCCc1cc(=O)[nH]c(SCC(=O)N2N=C(c3ccc(Cl)cc3)CC2c2ccco2)n1 (centres undefined) | -14% | -34% | -1 | ? | 12% | -28
CC1CCN(S(=O)(=O)c2ccc3nc(N4CCN(c5ccccc5F)CC4)ccc3c2)CC1 | 4% | -17% | / | ? | 30% | /
CC(C)(C)NC(=O)C(=O)NNC(=O)COc1ccccc1 | ? | -5% | 7 | ? | 10% | 18
O=C(Nc1cccc(O)c1)c1cccc(S(=O)(=O)N2CCCC2)c1 | -15% | -29% | ? | -5%[59 µM] | 24% | -72*
O=C(SCc1c(O)c2ccccc2oc1=O)c1ccccc1 | / | / | -13 | / | / | -6
Cc1nc(SCC(=O)NCc2ccco2)c2c(=O)n(C)c(=O)n(CC(C)C)c2n1 | / | -7% | / | 7%[12.7 µM] | / | /
CC(C)Oc1ccc(OCCn2c(S(=O)(=O)O)nc3c(N)ncnc32)cc1 | -17% | -7% | / | ? | 24% | 7
Cc1ccc(NC2CCCN(C(=O)CCC3=NNC(=O)CC3)C2)cc1C (centres undefined) | -7% | -10% | 0 | / | 23% | 9
Cc1ccc(C(=O)N2CCN(C)CC2)cc1S(=O)(=O)N1CCCCCC1 | -14% | -9% | -6 | 19% | 41% | 6
c1ccc(OCCCN2CCCC2)cc1 | 2.8µM* | 79µM* | 3 | 3.2µM* | -45% | 2
Cc1cccc(C)c1Nc1nnc(SCc2nc3ccccc3s2)s1 | -29% | -1% | -6 | 8.9µM* | 20% | -5
N#Cc1nc(COc2ccc(Cl)cc2)oc1N1CCCCCC1 | ? | 11µM* | -30 | ? | -46% | ?
SMILES | JMJD2A Tudor inh | BAZ2B inh | CtBP-E1A inh | G9a inh | HP1b binding inh | Six1-Eya2 blk
CN1CCN(/N=C/c2ccc(-c3ccccc3)cc2)CC1 | 40µM* | 22% | ? | 71µM* | ? | ?
CCCn1c2c(c(=N)c3c1CCC3)CCCC2 | ? | -1% | 14 | 13µM* | 19% | -1
COc1cccc(/C=C/C(=C2/C(=O)N(c3ccccc3)N=C2C)c2ccccc2)c1OC | ? | 4.5µM* | 4 | 1.4µM* | -35% | 0
Cc1occc1C(=O)N1CCCC(Nc2ccc(F)cc2)C1 (centres undefined) | -10% | -19% | 4 | / | 17% | 6
Cc1cccc(-n2c(C)nc3cc(C(=O)NCCN4CCOCC4)ccc32)c1 | / | / | -6 | / | / | -3
CCN(c1ccccc1)S(=O)(=O)c1ccc(N2CCN(c3ccc(O)cc3)CC2)nc1 | 22µM* | / | 0 | / | 50µM* | ?
O=C(O)c1ccc(N/N=C/c2ccc(F)c(F)c2)cc1 | -35% | -30% | 1 | 4.5µM* | 6% | -1
Cc1cc(N2CCCC2)ccc1/C=C1/C(=O)N(C)C(=S)N1C | ? | 1.6µM* | -23 | 2.5µM* | ? | ?
COc1ccc(N2CCN(c3nc(=S)n(-c4ccccc4)c(C)c3C(C)=O)CC2)cc1 | -35% | -9% | 11 | -13%[59 µM] | 1% | -1
COc1ccccc1C1C(C(=O)c2sc(C)nc2C)=C(O)C(=O)N1CCN1CCOCC1 (centres undefined) | -12% | -35% | 6 | 40µM* | 35% | -1
Fc1ccc(-c2cc(C(F)(F)F)n3ncnc3n2)cc1 | ? | -24% | / | 13µM* | 22% | -12
Cc1cc(C)c(OCCOCCN2CCNCC2)c(C)c1 | -16% | -1% | 1 | ? | 34% | -1
Cc1ccc(S(=O)(=O)CCc2nnc(NC(=O)CCl)s2)cc1C | -7% | -17% | -23 | 79µM* | 24% | 5
O=C(Cc1nnc(CNC(=O)c2ccccc2)s1)Nc1ccc(C(F)(F)F)cc1Cl | -8% | / | / | / | / | /
CCOC(=O)c1scc(-c2ccc(C)cc2)c1S(=O)(=O)Nc1ccc(OC)c(Cl)c1 | -22% | -19% | / | ? | -6% | /
O=C(CCN1CCCCC1)Nc1cccc(Br)c1 | -4% | 6% | -9 | / | 32% | 4
CSc1ncccc1-c1nc2ccccc2[nH]1 | -9%[57.1 µM] | 11% | 8 | 10µM* | 1% | -4
CCCCOC(=O)c1ccc(NC(=O)c2cc3c(=O)n4cccc(C)c4nc3n2C)cc1 | -6% | 2% | / | -33%[59 µM] | 41% | /
COc1ccc(CCN(C)C(=O)C2CCN(Cc3ccccc3)CC2)cc1OC | 22µM* | 12% | -3 | 11% | ? | 1
O=C(CCCn1c(=O)c2ccccc2n(Cc2cccc(Cl)c2)c1=O)NCCc1ccc(Cl)cc1 | -13% | 2% | / | -4%[59 µM] | 26% | /

Compound activity from PubChem.
